Source: PubChem (several laboratories)
In the library only some 7% were active in any assay of this set; here they are far more common.
AHR act = activates the human aryl hydrocarbon receptor; AID 2796; AHR-responsive luciferase reporter cells, luminescence; activation, % at 5 µM; P35869; 2.5% of 320,000 active; in the data active means activation above about 47%
GRIN3A LBD mod = modulators (binders) of human NR3A ligand-binding domain. NR3A LBD differential scanning fluorimetry, Tm shift; 0% = protein alone, 100% = glycine-bound protein. Tm shift relative to glycine control, % at 25 µM. 2.5% of 340,000 active. AID 1259313;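 active means melting temperature shift of at least 10% of the positive control shift, at one fixed dose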
ADAM17 inh = inhibits human ADAM17; P78536; recombinant ADAM17, EDANS/DABCYL FRET peptide cleavage; inhibition, % at 6.95 µM; 0.83% of 370,000 active; AID 720648;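 active means inhibition above the mean of compounds lying between control limits plus 3 SD, set per campaign, cut at about 8.5% in these data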
ADAM10 inh = ADAM10 inhibition, QFRET primary screen; recombinant ADAM10, EDANS/DABCYL FRET peptide cleavage, 3 h; inhibition, % at 7 µM; 0.62% of 370,000 active; AID 720582;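 active means inhibition above a per-campaign cutoff equal to the mean of compounds falling between control-based bounds plus 3 SD, cut at about 20% in these data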
rCAG binder = r(CAG) repeat RNA binding; TO-PRO-1 dye displacement fluorescence; inhibition, % at 3 µM; 1.3% of 370,000 active; AID 651821;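 active means inhibition above the plate cutoff, the mean of all test compounds on that plate plus 3 SD, cut at about 35% in these data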;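 further: higher means more dye released from RNA so lower well fluorescence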
KLK7 zymogen act = activators of human kallikrein-7 zymogen; P49862; purified proKLK7, EDANS-DABCYL substrate fluorescence; 100% is mature enzyme control, 0% vehicle; activation, % at 7 µM; 0.9% of 370,000 active;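 active means activation above the mean of all tested compounds plus 3 SD, computed per campaign excluding outliers beyond control limits, cut at about 13% in these data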
Target sequence (P49862 whole entry, looked up): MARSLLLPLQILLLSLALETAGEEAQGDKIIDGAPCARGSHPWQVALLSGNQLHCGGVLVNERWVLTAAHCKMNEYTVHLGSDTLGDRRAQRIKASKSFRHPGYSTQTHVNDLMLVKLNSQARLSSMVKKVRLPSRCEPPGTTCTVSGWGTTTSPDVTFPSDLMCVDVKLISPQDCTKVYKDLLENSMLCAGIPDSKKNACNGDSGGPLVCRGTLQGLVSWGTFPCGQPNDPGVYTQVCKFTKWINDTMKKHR
Hits are given with their value; - = inactive; . = no result given.

SMILES	AHR act	GRIN3A LBD mod	ADAM17 inh	ADAM10 inh	rCAG binder	KLK7 zymogen act
Cc1ccc(NC(=S)NNC(=O)c2ccccc2OC(F)F)cc1	102	-	-	-	-	-
CCCn1c(N)nc2ccccc21	-	-	-	-	-	-
COc1cc(OC)c2c(N)c(C#N)c(C(F)(F)C(F)(F)F)nc2c1	-	-	-	-	-	-
Cc1ccc2nc(N3CCC(C(=O)O)CC3)nc(-c3ccccc3)c2c1	-	-	-	-	-	-
Cc1cc(C)nc(SCC(=O)N/N=C/c2cc(C)n(-c3ccccc3C)c2C)n1	-	11.5	-	-	-	-
O=C(OCc1cn(Cc2ccc(Cl)cc2)nn1)N1CCOCC1	.	.	-	-	-	-
O=C(Nc1ccc(Br)cc1)OCCN1CCCC12CCC(c1ccccc1)CC2 (stereo not drawn)	.	.	-	-	.	.
COc1cc2ccccc2cc1C(=O)NC(=S)Nc1ccc(C(=O)O)cc1	52	-	-	-	-	-
COc1ccc(NC(=O)C2(C)CCN2Cc2cccc(OC)c2F)cc1OC (stereo not drawn)	.	.	-	-	-	-
O=C(NCCCn1ccnc1)c1ccc(Cl)c(Cl)c1	51	-	-	-	-	-
Cc1cc(C)nc(SCC(=O)N2CCc3ccccc32)n1	73	-	-	-	-	-
Cc1cccn2c(=O)c(/C=C(\C#N)C(N)=O)c(N3CCN(c4ccccc4)CC3)nc12	.	-	-	-	-	-
Cc1ccccc1NC(=O)N(O)C1(C#N)CCCCC1	.	15	-	-	-	-
C[C@@H]1C(c2cccc(Cl)c2)=NN(c2ccccc2)[C@H]1C(=O)N1CCOC1=O	.	-	-	-	-	-
Cc1nn(C)cc1CN(C)C(=O)c1cc2nc(-c3ccco3)cc(C(F)(F)F)n2n1	-	-	-	-	-	16
CN(CCc1ccccc1)C(=O)c1ccc(NC(=O)Cc2ccc(NC(=O)C3CCN(C(=O)C4CC4)CC3)cc2)cc1	.	-	-	-	-	-
COc1ccc(-c2ccc(/C=C(\NC(=O)c3ccccc3)C(=O)N3CCOCC3)o2)cc1	77	-	-	-	-	-
Cc1cc(OCCn2ccnc2)ccc1C(C)C	63.9	-	-	-	-	-
Cn1c(=NC(=O)c2ccco2)sc2ccccc21	71	-	-	-	-	-
CN1CC(O)([C@H](Cc2ccccc2)NC(=O)OC(C)(C)C)OCC1C(=O)NCc1cccc2ccccc12 (stereo partly drawn)	.	.	-	-	.	.
CCc1ccc(S(=O)(=O)c2nnn3c2nc(NCCNC(C)=O)c2ccccc23)cc1	-	-	-	-	-	-
CC(C)(C)C(=O)N1CCN(c2ccc(NC(=O)c3ccco3)cc2)CC1	-	-	-	-	-	-
COc1cccc(NC(=O)Nc2ccc3nc(C)c(C)nc3c2)c1	-	28	-	-	-	-
COc1ccc(-n2cccc2/C=C2/NC(=O)N(c3cccc(Cl)c3)C2=O)cc1	-	-	-	-	-	-
O=C(Nc1ccccc1)C(=O)Nc1cccnc1	-	-	-	-	-	-
SMILES	AHR act	GRIN3A LBD mod	ADAM17 inh	ADAM10 inh	rCAG binder	KLK7 zymogen act
COc1ccc2nc(/N=C/c3c(C)[nH]n(-c4ccc(C)cc4)c3=O)sc2c1	52	-	-	-	-	-
COC(=O)c1cc2c(c3c4ccccc4n(S(C)(=O)=O)c13)C(=O)N(Cc1ccccc1)C2	.	.	-	-	-	-
O=C(N/N=C/c1ccc(Cl)cc1)c1cc2c(s1)-c1ccccc1CC2	-	12	-	-	-	-
COc1cc(/C=N/NC(=O)c2cccc(C(=O)N/N=C/c3ccc(O)c(OC)c3)n2)ccc1O	.	-	-	-	-	-
CN(C)C(=O)c1ccc(-c2cc3onc(-c4ccccc4)c3c(=O)n2C)cc1	-	-	-	-	-	-
O=C(NCCc1ccncc1)Nc1ccc(Cl)cc1	-	-	-	-	-	-
Cc1cc(Oc2cccnc2)ccc1NC(=O)Cc1c(C)[nH]c2ccccc12	.	.	-	-	-	-
CCc1nnc(N2C(=O)c3cccc4cccc(c34)C2=O)s1	76	-	-	-	-	-
COc1ccc2cc(/C=N/NC(=O)CN(c3ccccc3C)S(=O)(=O)c3ccccc3)c(Cl)nc2c1	-	11.2	-	-	-	-
CC(Oc1ccc(Cl)cc1Cl)C(=O)Nc1ccc(S(=O)(=O)Nc2cnc3ccccc3n2)cc1 (stereo not drawn)	-	18	.	.	.	.
Cc1cc(N)c2cc(NC(=O)/C=C/c3ccccc3Cl)ccc2n1	-	18.0	.	.	.	.
COC(=O)c1sccc1NC(=O)/C=C/c1ccc(Cl)cc1	54.1	-	-	-	-	-
